The values below come from PubChem BioAssay (NCATS).

Each structure is given as a SMILES string. Records with an inconclusive call do not appear. Where a call stands in place of a potency, no number is given. Active and inactive are the calls of the source. The call rests on the fitted dose curve; in most records, active means well fitted inhibition curve with a large enough effect; inconclusive means small, poorly fitted or top-dose-only effect; inactive means no such curve, though single readings can be large or run the other way.
Potency means the concentration at half of the fitted maximal effect.

This assay in a line: qHTS for Inhibitors of the Aldehyde Dehydrogenase Family (ALDH1A2, ALDH1A3, ALDH2, ALDH3A1) (AID 2061307). Further: nearly all actives have a fitted effect of over 50% in size. On potency: test system not described further here. The conditions noted are these: ALDH inhibition qHTS; series mostly up to 50.3 µM. On the technique in general: qHTS replaces the single test concentration by a dilution series.
Consider `Cc1cnc(Cl)nc1NCc1ccc(-n2ccnn2)cc1`, for which the Potency result was “inactive”.
With `O=C(CNc1cccc(S(=O)(=O)N2CCOCC2)c1)Nc1ccc(OC(F)(F)F)cc1`, the Potency is 1270 nM (active).
Consider `CC(C)Oc1ccccc1NC(=O)N1CCN(c2ccccc2)CC1`, for which the Potency result is “inactive”.
As for `COc1ccc(C(=O)O/N=C(\N)c2ccccn2)cc1`, the figure is 538 nM (active); as for `CC(NC(=O)c1ccco1)c1nc(-c2ccccc2)no1` (stereo not given), “inactive”.
Take `Nc1nc2c(s1)C(c1ccccc1)CC(=O)N2` (stereo not given): the Potency was 11300 nM (active).
Consider `Cc1ccc2c(=O)cc(C(=O)Nc3cccc(C(F)(F)F)c3)oc2c1C`, for which the Potency result is “inactive”.
In the case of `CS(=O)(=O)c1cccc(-c2csc3ncnc(NCc4ccccn4)c23)c1`, the Potency was 14100 nM (active).
In the case of `COc1ccc(NC(=O)c2ccc3ccccc3n2)cc1S(N)(=O)=O`, the Potency entry is “inactive”.
Regarding `CS(=O)(=O)c1cccc(-c2csc3ncnc(Sc4nncs4)c23)c1`, the Potency result is “inactive”.
On to `Cc1nn(CC(=O)N2CCN(c3cccc(C(F)(F)F)c3)CC2)c(=O)c2cc3sccc3n12`, for which the Potency result was “inactive”.
With `O=C(N/N=C/c1ccco1)c1cccc(F)c1`, the Potency entry was “inactive”.
As to `NC(=O)Cc1ccc(Nc2ncnc3c2cnn3-c2ccccc2)cc1`, the Potency result is “inactive”.
As for `Fc1ccc(CN2CCC(N(CCc3ccccc3)Cc3ccccc3)CC2)cc1`, the Potency entry is “inactive”.
In the case of `Cc1ccc(-n2ncc3c(Nc4cccc(C(=O)O)c4)ncnc32)cc1`, the Potency result is “inactive”.
As for `CCOc1ccc(NC(=O)c2ccc(NC(=O)CN3C(=O)N(C)C4(CCCCC4)C3=O)cc2)cc1`, the figure is 7080 nM (active).
Consider `FC(F)(F)c1ccnn1-c1nc(-c2ccccc2Cl)cs1`, for which the Potency result was “inactive”.
In the case of `Cc1cnc(CNc2nc(-c3ccccc3Cl)nc3ccccc23)cn1`, the Potency result was “inactive”.
For the molecule `N#CC1CCN(c2nc(Br)cs2)CC1`, the Potency result was “inactive”.
As for `COc1ccccc1C(=O)Nc1nc2nc(C)cc(=O)n2[nH]1`, the entry is “inactive”; as for `CC/C=C\C/C=C\C/C=C\C/C=C\C/C=C\C/C=C\CCC(=O)NCCN(C)C`, “inactive”.
`CN(C)CCCN1c2ccc([N+](=O)[O-])cc2CCc2cc([N+](=O)[O-])ccc21`: the Potency entry was “inactive”.
As for `COc1ccc(C(=O)OCC(=O)Nc2cccc(C(F)(F)F)c2)cc1OC`, the entry is “inactive”; as for `CC(=O)c1c(C)n(-c2ccccc2)c2ccc(O)cc12`, 798 nM (active); as for `CC(=O)c1cccc(NC(=O)c2noc3c2CSc2ccccc2-3)c1`, “inactive”.
Turning to `CC(C)(C)c1ccccc1-n1c(CN2CCN(C(=O)c3ccco3)CC2)nc2ccccc2c1=O`, the Potency result was “inactive”.
On to `Cc1ccc(NC(=O)Cc2c(C)nn(C)c2C)cc1F`, for which the Potency is 10000 nM (active).
On to `Oc1ccccc1NCC(O)Cn1ccc2ccccc21` (stereo not given), for which the Potency entry was “inactive”.
As for `N#Cc1ccc(NC(=O)Cn2cnc3ccccc3c2=O)cc1`, the Potency result was “inactive”.
With `CCOc1ccc2[nH]c(=O)c(CN(Cc3nnnn3Cc3ccco3)C3CCCCC3)cc2c1` the figure was 896 nM (active); with `COC(=O)CC(=O)Nc1ccccc1C(=O)O`, “inactive”; with `O=C1C(=O)N(Cc2ccccc2)c2ccccc21`, 1790 nM (active).
With `CN(C)CC(=O)NC1CCCc2c1cnn2-c1ccc(OCCOCCOCCNC(=O)OC(C)(C)C)cc1` (stereo not given) the entry was “inactive”; with `O=C(Nc1nnc(Cc2ccccc2)s1)c1ccc(F)c(F)c1`, “inactive”; with `COc1ccc(-c2cc(C(=O)Nc3ccc(C(N)=O)cc3F)sc2C)cc1`, “inactive”.
`O=C(O)c1cccc(S(=O)(=O)N2CCC(n3nnc4cc(C(F)(F)F)ccc43)CC2)c1`: the Potency entry was “inactive”.
On to `COc1ccc(C2Nc3c(OC)ccc(OC)c3C(=O)N2Cc2ccccc2)cc1COc1ccc(NC(C)=O)cc1` (stereo not given), for which the Potency is 2830 nM (active).
With `Cn1c(C(=O)O)cnc1-n1cc(Cc2ccc(S(N)(=O)=O)cc2)c(-c2ccccc2)n1` the entry was “inactive”; with `O=C(Nc1nc2ccc(Cl)cc2s1)c1cc(=O)c2ccccc2o1`, “inactive”.
With `COc1ccc(-n2c(C)c(C(C)=O)c3cc(OC)ccc32)cc1`, the Potency result was “inactive”.
